Most compounds without a hit are left out; they make up all but 4.7% or so of the library.
D1 antag = Antagonist of Human D 1 Dopamine Receptor: qHTS. HEK293 TREx D1 cells, calcium flux, dopamine EC80; stronger effect = lower value. activity change, negative = inhibition, % at 10 µM. 360,000 tested, 3.2% active; in the data active means activity change below about -30%; further: on the % scale 0 is the no-effect control and ±100 the full control effect
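Calcium flux readout: force-coupled, inducible Hek293 Trex D1 line, cells induced overnight at 30 C with tetracycline, dye-loaded 30–90 min at RT. Antagonism scored against EC80 dopamine challenge given 180 s after compound.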
TRHR enhancer = qHTS for Small Molecule Agonists and Allosteric Enhancers of Human TRH Receptor: Primary Screen for Enhancers | Thyrotropin-releasing hormone receptor (Homo sapiens), P34981 | TRHR cells, fluo-8 calcium fluorescence, EC20 TRH enhancement | enhancement, % at 2 µM | 360,000 tested, 0.66% active; in the data active means enhancement above about 30%; further: 0% is about no effect
Target sequence (P34981 whole entry, looked up): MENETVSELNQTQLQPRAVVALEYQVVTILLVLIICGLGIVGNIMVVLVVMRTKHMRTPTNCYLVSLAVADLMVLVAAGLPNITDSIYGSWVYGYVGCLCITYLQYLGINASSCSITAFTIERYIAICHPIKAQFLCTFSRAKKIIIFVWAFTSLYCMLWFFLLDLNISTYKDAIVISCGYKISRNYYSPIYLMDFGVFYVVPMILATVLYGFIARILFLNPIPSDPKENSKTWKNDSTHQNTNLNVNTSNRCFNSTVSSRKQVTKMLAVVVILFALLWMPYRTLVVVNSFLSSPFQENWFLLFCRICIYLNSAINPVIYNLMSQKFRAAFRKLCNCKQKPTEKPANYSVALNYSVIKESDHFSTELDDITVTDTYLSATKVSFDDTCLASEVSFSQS
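Enhancer read-out: after compound pinning and an initial kinetic agonist-mode read, an EC20 of TRH (10 nM final) was injected and fluo-8 calcium signal (Ex 480/Em 530) followed at 1 s/cycle for 100 cycles in TRHR-expressing cells.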
TRHR agonist = qHTS for Small Molecule Agonists and Allosteric Enhancers of Human TRH Receptor: Primary Screen for Agonists; AID 493084, 2011; 360,000 tested, 0.18% active; Thyrotropin-releasing hormone receptor (Homo sapiens), P34981; activation, % at 2 µM; TRHR cells, calcium flux fluo-8, FDSS agonist mode; further: 0% is about no effect
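TRHR-expressing cells loaded with fluo-8 calcium dye; 23 nL library compound pin-transferred, kinetic FDSS fluorescence (Ex 480/Em 530) recorded about 180 s for agonist-induced calcium release, before a 10 nM TRH EC20 addition for potentiator mode.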
D1 potentiator = Potentiators of Human D1 Dopamine Receptor: qHTS; D(1A) dopamine receptor (Homo sapiens), P21728; HEK293 TREx D1 cells, calcium flux, dopamine EC20 potentiation; potentiation, % at 10 µM; 360,000 tested, 0.036% active; in the data active means potentiation above about 30%; further: 0% is about no effect
D1 agonist = Allosteric Agonists of the Human D1 Dopamine Receptor: qHTS | 360,000 tested, 1% active | HEK293 T-REx D1 cells, calcium flux, agonist mode | activation, % at 2 µM; further: 0% is about no effect
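Tetracycline-induced HEK293 TREx D1 cells, force-coupled to calcium signalling, were dye-loaded with a no-wash calcium kit. Compound was pin-added after a 10 s baseline. Fluorescence was read kinetically at 1 cycle/s for 180 s, with calcium rises flagged as agonism.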
The depositor's hits bear a star; x = not tested or not shown; ! = a repeat was not active. Unless noted, no stated cut-off is given here; in the data, active means activation above about 30%; inactive means the rest.

SMILES	D1 antag	TRHR enhancer	TRHR agonist	D1 potentiator	D1 agonist
O=C(Cn1cccn1)N1CCCC(N2CCN(c3cccc(C(F)(F)F)c3)CC2)C1 (configuration not stated)	6	0	0	-2	3
Fc1ccc(N2CCN(C3=Nc4cccc5cccc3c45)CC2)cc1	-44*	4	1	-8	3
O=C(CCCSc1ccc(Cl)cc1)Nc1ccccc1O	3	-3	-1	-9	33*
O=c1[nH]c(-c2ccncc2)nc2ccccc12	-5	-4	0	0	3
CCOc1cccc2sc(NC(=O)CS(=O)(=O)c3ccc(C)cc3)nc12	x	4	0	2	0
O=C(O)c1cccc(N2C(=O)c3cccc4c(Cl)ccc(c34)C2=O)c1	19	-1	3	-1	4
CCc1cn(C2CC(O)C(CO)O2)c(=O)[nH]c1=O (configuration not stated)	-35*	1	-1	-4	2
COc1ccc(C(=O)COc2ncnc3cc(Cl)ccc23)cc1	-12	36*	-1	-9	4
COc1ccc(NC(=O)C2CCCN(S(=O)(=O)c3ccc4[nH]c(=O)ccc4c3)C2)cc1OC (configuration not stated)	-7	39*!	0	0	2
COc1cc(CNCc2ccc(SC)cc2)cc(OC)c1	-2	2	0	-1	33*
CCOc1ccc(N2C(=O)CC(NC3CCN(C(=O)c4cccs4)CC3)C2=O)cc1 (configuration not stated)	29	2	0	-4	79*
Cn1c(Cc2nc(-c3cnccn3)no2)nnc1SCC(=O)Nc1ccccc1	-87*	10	0	4	0
COc1ccc(OC)c(CCNC(=O)CCc2nnc3ccc(N4CCCC4)nn23)c1	26	5	-1	-2	1
COC(=O)c1ccc(NC(=O)CSCc2ccccc2C)cc1	-13	40*	0	-6	2
COc1ccc(S(=O)(=O)Nc2ncccn2)cc1	-44*	8	0	2	1
O=C(O)c1cc(-c2ccc(/C=C3/SC(=S)N(Cc4ccccc4)C3=O)o2)ccc1Cl	4	14	-1	-6	7
COc1ccc(CNC(=O)c2ccccc2SC)cc1	13	-7	0	-2	6
CCCCN(C)CC(O)Cn1cc(/C=C/C(=O)c2ccc(Br)cc2)c2ccccc21 (configuration not stated)	-57*	-3	7	-3	126*
Fc1ccccc1OCCn1c(=S)[nH]c2ccccc21	6	37*	0	1	2
Cc1ccc(N=C2NC(=O)/C(=C/C=C/c3ccco3)S2)cc1	-7	8	0	-5	2
COc1ccccc1S(=O)(=O)Cc1ccc(C(=O)NCCCN2CCN(c3ccc(F)cc3)CC2)o1	-62*	-1	0	-23	1
Cc1cccc(N2C(=O)c3cccc4c(N)ccc(c34)C2=O)c1	15	3	132*	6	576*
COC(=O)c1cc2cc(Cl)ccc2nc1SC	14	-1	-1	7	4
CC(C)CCNC(=O)c1ccccc1SCC(=O)NC1CCCCCCC1	-22	-10	-2	-4	0
CCOCCCn1c(=S)[nH]c2cc(C(=O)NC3CCCC(C)C3C)ccc2c1=O (configuration not stated)	-10	3	0	-5	3
SMILES	D1 antag	TRHR enhancer	TRHR agonist	D1 potentiator	D1 agonist
CCOC(=O)C1=C(CSc2nc(C)ccc2C#N)OC(N)=C(C#N)C1c1cccc(OC)c1OC (configuration not stated)	-70*	-5	2	-7	6
Cc1ccc(S(=O)(=O)Nc2cc3c(cc2C)n(C)c(=O)c(=O)n3C)c(C)c1	-95*	-7	0	-7	1
COc1ccc(N2CCN(C(=O)c3ccc(NS(=O)(=O)c4cccc(F)c4)cc3)CC2)cc1	5	-5	-1	-1	4
COc1cccc(C(=O)N(Cc2cccnc2)c2nc3c(OC)ccc(C)c3s2)c1OC	x	0	0	-2	4
O=C(O)C(c1ccccc1)N1C(=O)/C(=C\c2ccc(-c3ccccc3Cl)o2)SC1=S (configuration not stated)	9	3	-2	0	0
O=C(NC(=S)Nc1ccc(N2CCOCC2)c(Cl)c1)c1sc2ccccc2c1Cl	-31*	4	0	8	2
Cn1nnnc1SCCNCc1ccc(OCc2ccccc2Cl)cc1	-5	5	-2	-1	98*
COC(=O)c1c(NC(=O)CS(=O)(=O)c2ccc(C)cc2)sc2c1CCCC2	x	-2	0	-1	-1
Cc1ccc(Nc2c(-c3ccc(N(C)C)cc3)nc3ccccn23)cc1	-30*	0	-1	-5	2
COc1ccccc1NC(=O)C1=C(C)Nc2nc(-c3ccco3)nn2C1c1cccc(C)c1 (configuration not stated)	-2	-7	-1	-1	0
CCc1ccc2[nH]c(=O)c(C(c3nnnn3Cc3ccccc3)N3CCOCC3)cc2c1 (configuration not stated)	1	3	0	-4	0
CCOc1ccc(CCN2C(=O)C(=O)N([C@H](CCCN(C)Cc3ccccc3)CNCc3ccccc3)C[C@@H]2C(C)C)cc1	-2	14	-1	-7	41*
CC(=O)c1ccc(NC(=O)CN2CCN(S(=O)(=O)c3ccc4ccccc4c3)CC2)cc1	-35*	2	1	x	35*
CCOc1ccc(N2CC(C(=O)N3CCCCCC3)CC2=O)cc1 (configuration not stated)	2	5	0	4	0
COc1ccc(Br)c2c1-c1nc(NC(=O)c3ccccc3F)sc1C2	22	6	1	2	1
CCCOc1cccc(C(=O)Nc2ccc(-c3nc4ccccc4o3)cc2)c1	14	-2	0	-2	2
FC(F)(F)c1cnc(Oc2cccc3ccccc23)c(Cl)c1	2	6	0	-1	0
Cc1ccc(CNC(=O)c2cc(S(=O)(=O)N3CCCCC3)cn2C)cc1	-16	-1	-1	-3	3
Cn1nnnc1Sc1ncnc2scc(-c3ccc4ccccc4c3)c12	-13	0	2	-5	10
O=C(O)c1ccccc1C(=O)N1CC=C(c2ccccc2)CC1	-39*	-1	1	-3	2
CCCCC(CC)COC(=O)CCCCC(=O)OCC(CC)CCCC (configuration not stated)	x	4	1	-3	-1
